Rows were chosen to be rich in hits. Some 3.6% of all compounds tested hit in one or more screens of this group.
EBV LMP1 NFkB: inhibitors of Epstein-Barr LMP1-induced NF-kappaB reporter; LMP1-induced NF-kappaB luciferase reporter cells, luminescence; inhibition, % at 12.5 µM; 0.69% of 350,000 active; AID 504558; in the data active = inhibition above about 41%;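 also: 0% = neutral control wells and 100% = reference inhibitor control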
HSF-1 act: increases HSF-1 driven luciferase reporter signal; NIH3T3-HGL HSF-1 luciferase reporter, MG132, 8 h; 100% = twice DMSO control signal; activation, % at 9 µM; 1.7% of 300,000 active;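 active = mean replicate activation of at least 50% with a set share of replicates each reaching 50%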;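 also: 0% = median of the neutral control wells and 100% = twice that signal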
HSF1 inh: HSF1 inhibition | NIH3T3-HGL HSE-luciferase, MG132-induced, luminescence 8 h; active compounds read low | activity change, negative = inhibition, % at 7.5 µM (by protocol) | 0.77% of 300,000 active | AID 2098;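 active = more than half of replicate wells show activity change below -50%, luminescence cut by over half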;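 also: luciferase reports HSF-1 transcriptional activity via heat shock element; 0% = median of DMSO wells and -100% = zero luminescence signal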
LGR2 inh: blocks bursicon-induced cAMP signaling via Drosophila LGR2. AID 720647. inhibition, % at 9.99 µM. 0.35% of 380,000 active. HEK293 LGR2, CRE-luciferase, bursicon-stimulated, 4 h;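 active = drop in luminescence signal, shown as inhibition above about 50% in the replicate tests, limit read from the data, passing the limit was not always enough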;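 also: agonist challenge used bursicon conditioned medium at about half maximal strength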
TWEAK Fn14 block: TWEAK-Fn14 signaling inhibition; inhibition, % at 10 µM; 2% of 360,000 active; AID 1159606; TWEAK-stimulated Fn14 reporter cells, luciferase luminescence, 8 h; in the data active = inhibition above about 50%
TROY signal inh: blocks TROY-dependent signaling in reporter cells | Q293 LMP1-TROYcd NF-kB luciferase reporter, 4 h | inhibition, % at 10 µM | 0.98% of 360,000 active | AID 1347056;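 active = compounds whose plate-normalised and pattern-corrected inhibition of the luciferase reporter signal at the single screening dose is 50% or more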
* marks the source's active call; other numbers are inactive results; ? = inconclusive; nt = no result shown.

SMILES | EBV LMP1 NFkB | HSF-1 act | HSF1 inh | LGR2 inh | TWEAK Fn14 block | TROY signal inh
O=C(O)[C@@H]1[C@@H](CO)[C@@H]2Cn3c(ccc(-c4cccc(F)c4)c3=O)[C@H]1N2CCc1ccccc1 | nt | nt | nt | 1.2 | nt | nt
CCOC(=O)[C@]12Cc3cc(Cl)ccc3[C@H]1N(C)C(=O)c1cc(OC)ccc12 | nt | nt | nt | ? | 5.7 | 27.0
N#Cc1cccc(-c2ccc([C@H]3[C@H]4CN(C(=O)Cc5ccncc5)CCCCN4[C@H]3CO)cc2)c1 | nt | nt | nt | 5.6 | nt | nt
COc1ccc(C#Cc2ccc([C@@H]3[C@H](CO)N4CCCCN(C(=O)Cc5cccnc5)C[C@@H]34)cc2)cc1 | nt | nt | nt | -7.3 | nt | nt
COc1cccc(-n2c(C)nc3ccccc3c2=O)c1 | -2.2 | -4.4 | -3.9 | nt | 66.7* | -18.6
C=C1C(=O)O[C@H]2C[C@@H](C)[C@@H]3C=CC(=O)[C@@]3(C)C[C@H]12 | nt | -68.3 | -63.9* | 82.4* | nt | nt
COC(=O)C1=C(C(=O)OC)SC2(S1)C(C(=O)OC)=C(C(=O)OC)Sc1c2ssc1=O | -20.2 | nt | nt | -32.2 | 58.5* | 4.7
CCCCCn1c(=O)c(C(=O)Nc2ccccc2S(N)(=O)=O)c(O)c2ccccc21 | 22.9 | 30.7 | 6.6 | 26.4 | 59.0* | 36.2
Cc1ccc(-c2cc(-c3ccc(C)cc3)[n+](-c3ccc(C(=O)O)cc3)c(-c3ccc(C)cc3)c2)cc1 | -2.3 | -30.3 | -27.8 | -17.8 | -0.4 | 5.0
CC(C)(O)/C=C/C(=O)C(C)(O)C1C(O)CC2(C)C3CC=C4C(C=C(O)C(=O)C4(C)C)C3(C)C(=O)CC12C (stereo unspecified) | 45.0* | 69.1* | 69.1* | 87.9* | 89.9* | 70.1*
CSCc1nnc2n1-c1ccc(Cl)cc1C(c1ccccc1)=NC2 | 2.4 | -89.2 | -86.6* | 18.0 | -2.0 | -7.4
CC=Cc1ccc2n(c1=O)C[C@H]1[C@H](CO)[C@@H](C(=O)OC)[C@@H]2N1C(=O)CC1CC1 (mixture of isomers) | nt | nt | nt | -5.9 | nt | nt
CC1(CCCc2ccc(N(CCCl)CCCl)cc2)NC(=O)NC1=O (stereo unspecified) | 48.2* | nt | nt | 4.0 | 6.4 | -14.2
O=C(Cc1ccccc1)N1C[C@@H]2[C@H](c3ccccc31)[C@@H](CO)N2Cc1ccccc1 | nt | nt | nt | 2.8 | nt | nt
CCCCn1c(=O)c(C(=O)NCc2ccncc2)c(O)c2ccccc21 | -1.9 | -2.7 | 2.1 | nt | 56.2* | 22.6
COC(=O)C1=C(c2ccc(F)cc2OCc2ccccc2)C[C@@H]2CC[C@H]1N2C(=O)N1CCCCC1 | 0.3 | nt | nt | 9.2 | 2.4 | -17.7
C=C1C(=O)O[C@@H]2C[C@@H](C)[C@@H]3C=CC(=O)[C@@]3(C)[C@@H](OC(=O)CC(=O)O[C@H]3[C@@H]4C(=C)C(=O)O[C@@H]4C[C@@H](C)[C@@H]4C=CC(=O)[C@]43C)[C@H]12 | 92.5* | -95.8 | -95.7* | nt | 105.3* | 89.3*
COc1ccc(C#Cc2ccc([C@H]3[C@H](CO)N4CCCCN(C(=O)Cc5ccncc5)C[C@@H]34)cc2)cc1 | nt | nt | nt | -14.6 | nt | nt
O=C(O)[C@@H]1[C@@H](CO)[C@@H]2Cn3c(ccc(-c4cncnc4)c3=O)[C@H]1N2C(=O)NC1CCCC1 | nt | nt | nt | 4.3 | nt | nt
O=C(Cc1ccccc1)N1CCCCN2[C@@H](CO)[C@H](c3ccc(C#CC4(O)CCCC4)cc3)[C@@H]2C1 | nt | nt | nt | 4.9 | nt | nt
C=C1C(=O)OC2C1CCC(C)C1(O)C=CC(=O)C21C (stereo unspecified) | -73.6 | nt | nt | 40.5 | 66.4* | -17.1
Cc1ccc(C(=O)C2CN3CCC2CC3)cc1 (stereo unspecified) | 2.5 | -1.1 | -7.7 | nt | 84.4* | nt
O=C1CNC[C@@H]2[C@H](c3ccc(Br)cc3)[C@@H](CO)N12 | nt | nt | nt | 3.5 | nt | nt
C/C=C/c1ccc(C2[C@@H]3CN(C(=O)C4CC4)C[C@H]2N3)cc1 (stereo partly specified) | nt | nt | nt | 21.4 | nt | nt
CC(C)c1ccc(C(c2c(O)c3ccccc3oc2=O)c2c(O)c3ccccc3oc2=O)cc1 | 8.4 | nt | nt | -3.7 | 27.9 | 68.5*
SMILES | EBV LMP1 NFkB | HSF-1 act | HSF1 inh | LGR2 inh | TWEAK Fn14 block | TROY signal inh
COC(=O)[C@@H]1[C@@H](CO)[C@@H]2Cn3c(ccc(-c4ccc(F)cc4)c3=O)[C@H]1N2Cc1ccccc1 | nt | nt | nt | -6.8 | nt | nt
C=C1C(=O)[C@@]23C[C@H]4[C@@H]5[C@@]6(C)CCC[C@@]57[C@@H]2[C@@H](O)[C@@H]1C[C@H]3[C@H]7N4C6 | -2.6 | -18.9 | -17.0 | 59.0* | 49.6 | 16.3
O=C(Cc1ccccc1)N1CCCCN2[C@H](CO)[C@@H](c3ccc(C#Cc4ccccc4)cc3)[C@H]2C1 | nt | nt | nt | -6.5 | nt | nt
CN1CCN(c2cccc3c2C(=O)c2ccccc2C3=O)CC1 | 6.3 | -18.4 | -24.6 | -44.6 | 54.6* | 63.6*
COc1ccc(C(c2nnnn2C2CCCC2)N2CCC3(CC2)C(=O)NCN3c2ccccc2)cc1 (stereo unspecified) | nt | nt | nt | 5.2 | -8.4 | 55.5*
O=C(O)[C@H]1[C@H](CO)[C@H]2Cn3c(ccc(-c4ccc(F)cc4)c3=O)[C@@H]1N2CC1CCCC1 | nt | nt | nt | -19.9 | nt | nt
NC(Cc1ccc(Cl)cc1)c1csc(Nc2ncccn2)n1 (stereo unspecified) | nt | nt | nt | ? | 57.9* | 13.9
CC(C)CCn1c(N)c(C(=O)NCc2cccs2)c2nc3ccccc3nc21 | -26.0 | 5.7 | 6.4 | 27.2 | 63.1* | 67.8*
O=C(Cc1ccccn1)N1CCCCN2[C@H](CO)[C@@H](c3ccc(C#Cc4ccccc4)cc3)[C@H]2C1 | nt | nt | nt | 2.1 | nt | nt
COc1cc2c(cc1OC)CN(c1ccc([N+](=O)[O-])c(C(F)(F)F)c1)CC2 | 8.0 | 121.2* | 91.5 | 93.4* | 74.5* | 19.4

Compound activity deposited in PubChem BioAssay by several laboratories.
